Shown are actives, neighbours in structure and some others; about 3.5% of the full set was active somewhere.
GPR151 ag: human GPR151 activation; 650,000 compounds, 1% hits; AID 1508602; Q8TDV0; PathHunter beta-arrestin GPR151 cells, luminescence; activation, % at 11.2 µM; in the data active = activation above about 4.9%
MITF primary: human MITF inhibition, primary screen | 650,000 compounds, 0.91% hits | inhibition, % at 2.6 µM | AlphaScreen MITF homodimerization, bead proximity signal | O75030; in the data active = inhibition above about 50%
Target sequence (O75030 whole entry, looked up): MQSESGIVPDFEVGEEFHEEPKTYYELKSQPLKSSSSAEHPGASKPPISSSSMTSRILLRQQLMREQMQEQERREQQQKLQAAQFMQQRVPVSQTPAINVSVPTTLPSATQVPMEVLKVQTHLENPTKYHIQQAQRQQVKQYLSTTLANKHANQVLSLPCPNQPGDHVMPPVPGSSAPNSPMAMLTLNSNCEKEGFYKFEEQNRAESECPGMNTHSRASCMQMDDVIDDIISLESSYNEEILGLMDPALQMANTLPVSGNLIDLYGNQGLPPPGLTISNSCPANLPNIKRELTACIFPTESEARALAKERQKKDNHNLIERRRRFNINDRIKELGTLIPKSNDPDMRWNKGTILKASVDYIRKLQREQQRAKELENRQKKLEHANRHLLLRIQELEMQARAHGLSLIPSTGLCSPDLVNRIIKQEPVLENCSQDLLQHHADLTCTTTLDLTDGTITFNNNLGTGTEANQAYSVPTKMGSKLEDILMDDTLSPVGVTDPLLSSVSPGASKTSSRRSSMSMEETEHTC
TEAD-YAP inh: TEAD-YAP interaction inhibition; inhibition, % at 9.12 µM; 640,000 compounds, 1.4% hits; HEK-TIYL cells, TEAD-Gal4/YAP UAS-luciferase luminescence; in the data active = inhibition above about 32%
FBW7 activator: human FBW7 E3 ligase activation, primary screen | AlphaScreen FBW7–phospho-cyclin E peptide binding, activator screen | normalized activity (activation), % at 26.1 µM | 650,000 compounds, 0.13% hits | AID 1259310; in the data active = normalized activity above about 1.9%;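 note: purified mutant Fbw7 with reduced substrate affinity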
A number is an active result; 0 = inactive; - = no result shown; ! = not confirmed by another sample.

SMILES	GPR151 ag	MITF primary	TEAD-YAP inh	FBW7 activator
CC(C)COC(=O)NC(Cc1c[nH]c2ccccc12)C(=O)O (stereo not given)	0	0	0	0
FC(F)(F)c1ccc(Cn2cnc3c(NCc4nc5ccccc5[nH]4)nc(Nc4ccc5ncccc5c4)nc32)cc1	0	0	0	0
COc1ccc(-c2cnnc(NCCSc3nnc(C)s3)n2)cc1	0	0	0	0
Oc1ccccc1-c1cn2cc(Cl)ccc2n1	0	0	0	0
O=C(O)c1ccc2c(c1)C1C=CCC1C(c1cccc3ccccc13)N2 (stereo not given)	0	0	49.1	0
CCOC(=O)c1c(NC(C)=O)sc(C(=O)N(CC)CC)c1C	0	0	0	0
O=C(O)c1ccc2c(c1)NC(=O)c1ccccc1S2(=O)=O	0	0	0	1.9
CN1CCN(c2cccc(-c3ccnc(Nc4ccc(-n5ccnn5)cc4)n3)c2)CC1	0	0	68	0
CC1CCCCN1CCCNc1nc2ccccc2c2nc(-c3ccncc3)nn12 (stereo not given)	0	0	80.0	0
COc1ccc(NC(=O)N2CC=C(c3c[nH]c4ccccc34)CC2)cc1	0	0	51.0	0
Cc1cc(C(=O)CN2C(=O)C3CC=CCC3C2=O)c(C)n1CC1CCCO1 (stereo not given)	0	0	36.4	0
O=c1c(=NNc2nn[nH]n2)c(=O)c2ccccc12	0	0	98	0
CN1CCOc2cc(S(=O)(=O)NCCc3ccc(Cl)cc3)ccc21	0	0	0	0
CCOC(=O)C1=C(C)NC2=C(C(=O)CC(c3cccs3)C2)C1c1cccs1 (stereo not given)	0	0	51.2!	0
COc1cccc(CSc2nc3ccncc3[nH]2)c1	0	0	69	0
Oc1ccc(-c2cn3c(n2)SCC3)cc1	0	0	0	0
O=C(COc1ccccc1)Nc1nnc(SCC(=O)c2cccc([N+](=O)[O-])c2)s1	0	0	0	0
CCNC(=O)/C(C#N)=C/c1c(Oc2ccccc2C)nc2ccccn2c1=O	0	0	33.7	0
Clc1cccc(-n2ncc3c(NCCCn4ccnc4)ncnc32)c1	0	0	56	0
COCCC(=O)Nc1ccc2c(c1)CN(Cc1cnc(N)nc1)CC2	0	0	0	0
Cc1cc(Nc2ccc3c(c2)OCO3)nc(Cl)n1	0	0	0	0
CC(C)(C)n1nc(Cc2cccc3ccccc23)c2c(N)ncnc21	0	0	-	-
CC(=O)NC(c1cccs1)c1cc([N+](=O)[O-])c2cccnc2c1O (stereo not given)	0	78.8	0	0
NC1=NC(=O)/C(=C/c2cccn2-c2ccc([N+](=O)[O-])cc2)S1	0	0	0	0
O=C(O)c1cccc(NC(=S)N/N=C/c2cc(Cl)ccc2O)c1	0	91	0	0
SMILES	GPR151 ag	MITF primary	TEAD-YAP inh	FBW7 activator
CCCOc1ccc(C(=O)Nc2ccc(Br)cc2C(=O)O)cc1	0	0	0	0
COc1cc(/C=C(\C#N)c2nn(-c3ccccc3)c(N)c2C#N)ccc1OCCO	0	0	0	0
Cc1cc(OCCN2CCCC2)ccc1[N+](=O)[O-]	0	0	0	0
C=CCOc1ccc(/C(O)=C2/C(=O)C(=O)N(CCCN(C)C)C2c2ccc(C(C)C)cc2)cc1C (stereo not given)	0	0	0	0
Clc1ccccc1/C=C/c1nc(-c2ccccn2)no1	0	0	85	0
CCCNC(=O)c1cc2n(n1)C(C(F)(F)F)CC(c1ccc(Br)cc1)N2 (stereo not given)	0	0	0	0
Cc1cnc(Nc2ccc(N3CCOCC3)cc2)nc1NCCOc1ccccc1	0	0	48	0
CC1CCN(Cc2cc(Cl)c3cccnc3c2O)CC1	0	0	45.6	0
COc1cccc(/C=N/NC(=O)c2cccc(Br)c2)c1O	0	0	63.6	0
COc1cc(CC(=O)N2CCC3(CC2)OCc2ccccc2O3)cc(OC)c1OC	0	0	38	0
CCc1ccc2oc(-c3cc(N)ccc3O)nc2c1	0	0	38.2	0
Cc1ccc(-n2c(C)cc(/C=C3/C(=N)N4C=CSC4=NC3=O)c2C)c(C)c1	0	0	64.2	0
CCN(CC)C(=O)Cn1cnc2sc(C(=O)Nc3cc(OC)ccc3OC)c(C)c2c1=O	0	0	0	0
CC(=O)Nc1cccc(-c2cccc3cnc(Nc4ccc(-n5cnc(C)n5)cc4)nc23)c1	0	0	57	0
O=C(COC(=O)c1ccco1)Nc1cccc2ccccc12	0	0	0	0
O=[N+]([O-])c1ccc(Oc2ccc(S(=O)(=O)Nc3ccccc3)cc2)cc1	0	0	0	0
COC(=O)c1ccc(-c2ccc(/C=C(\C#N)c3nc(N)c(C#N)c(N)c3C#N)o2)cc1	0	0	0	4.7
Cc1cccc(NS(=O)(=O)c2cc(Br)cc3c2N(C(=O)C2CC2)CC3)c1	0	0	71	0
Cc1ccc(/C=C2\SC(=S)N(/N=C/c3ccc(C)o3)C2=O)o1	0	54.3	0	0
CCC(C)C1N=C2c3ccccc3N=C(SCC(=O)c3ccc(O)c(O)c3)N2C1=O (stereo not given)	0	60.9	0	0
COc1ccc(/C(C)=N\NC(=O)COc2ccc(C)cc2C)cc1OC	0	0	0	0
C=CCNC(=O)CSc1nc(C)c(C)c(C)n1	0	0	0	0
COc1ccc(/C=C2\SC(=S)N(CCC(=O)N3CCOCC3)C2=O)cc1	0	0	0	0
O=C(N/N=C\c1ccccc1[N+](=O)[O-])C(=O)Nc1cccc(Br)c1	0	0	0	0
COc1ccc(CN2CCC(C(=O)NCC(C)C)CC2)c(OC)c1	0	0	0	0
SMILES	GPR151 ag	MITF primary	TEAD-YAP inh	FBW7 activator
N#Cc1ccccc1NC(=O)c1c(O)c2cccc3c2n(c1=O)CCC3	0	0	0	0
Cc1ncn(-c2ccc(Nc3ncc4cccc(-c5cccnc5)c4n3)cc2)n1	0	0	46.2	0
CCOC(=O)c1sc(NC(=O)c2cc([N+](=O)[O-])ccc2Sc2nnnn2C)cc1C	0	0	0	0
COc1ccc(CN2CCc3nnc(CCNC(=O)C4CCCO4)n3CC2)cc1 (stereo not given)	0	0	0	0
O=C(Nc1ccc(-c2ccc(NC(=O)c3ccc(Cl)cc3)cc2)cc1)c1ccc(Cl)cc1	0	0	0	39
CCOc1ccc(C(=O)Nc2ccc(-c3nc4cc(Cl)ccc4o3)c(O)c2)cc1Br	0	0	0	0
Cc1ccc(N2CCN(C(=O)Nc3ccccc3)CC2)nn1	0	0	0	0
Cc1ccc(S(=O)(=O)NCCCN2CCOCC2)c(C)c1C	0	0	0	0
Cc1ccc2c(c1)Oc1ccc(NC(=O)CCCl)cc1C(=O)N2	0	0	32.8	0
Cc1cc(C)cc(Oc2nc3ccccn3c(=O)c2/C=C(\C#N)C(=O)NC2CCCC2)c1	0	0	0	0
CCOC(=O)C1(Nc2ccccc2)Sc2cc(C)ccc2NC1=O (stereo not given)	0	0	62.9	0
NCCCC[C@@H]1NC(=O)[C@@H]2C[C@H](NC(=O)Nc3cc(Cl)ccc3Cl)CN2C1=O	0	0	0	0
COc1ccc(Nc2nc(-c3ccccn3)cs2)cc1	0	0	43	0

Bioassay records: PubChem, The Scripps Research Institute Molecular Screening Center
